Measurements: PubChem BioAssay (Tox21)
Where “and” joins values, the source holds several entries; their conditions need not be identical. Identical values can stand only once. Results filed as inconclusive are left out. Where a structure was tested more than once in an assay, its records may differ in their call. Calls of active or inactive are those of the source. Calls come from the whole dose curve; as a rule, active = well fitted curve in the direction sought with a large enough effect in the repeat runs; inconclusive = weak or mixed curves; inactive = no such curve, though single readings can be large; an effect the other way counts as inactive or inconclusive.

Legend:
[1] = A CellTox Green Cytotoxicity Assay to monitor cytotoxicity in HEK293 cells - 40 hour (AID 1224871); note: nearly all actives have a fitted effect of over 45% in size; note: potency is the fitted concentration of half-maximal effect
Outline: (§1)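 Tox21 screen in HEK293: membrane-impermeant cyanine dye fluoresces on binding dead-cell DNA; compound pinned 5 h post-seeding, plates held at 37 C, signal read repeatedly through 40 h.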

[2] = qHTS RealTime-Glo MT Cell Viability Assay in HEK293 cells - 16 hour (AID 1224872); note: nearly all actives have a fitted effect of over 50% in size; note: potency is the fitted concentration of half-maximal effect
Outline: (§2)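 HEK293 cells were seeded at 600 cells/well together with NanoLuc luciferase and cell-permeant prosubstrate, preincubated 5 h at 37 C/5% CO2, then given compound in DMSO by pintool. Luminescence from viable-cell prosubstrate reduction was read repeatedly over 40 h.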

[3] = qHTS RealTime-Glo MT Cell Viability Assay in HepG2 cells - 8 hour (AID 1224873); note: nearly all actives have a fitted effect of over 55% in size
Outline: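 HepG2 cells (600/well) mixed with RealTime-Glo MT reagent, settled 5 h at 37 C/5% CO2 before compound addition. Nonlytic NanoLuc luminescence from viable-cell prosubstrate reduction read repeatedly during 40 h treatment at 37 C.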

[4] = qHTS RealTime-Glo MT Cell Viability Assay in HEK293 cells - 40 hour (AID 1224874); details: RealTime-Glo luminescence; max response: stronger effect = lower value; note: nearly all actives have a fitted effect of over 50% in size; note: potency is the fitted concentration of half-maximal effect
Outline: (§3)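 HEK293 + NanoLuc + prosubstrate, 600 cells/well; 5 h, 37 C/5% CO2; compound 23 nL in DMSO by pintool; 37 C; luminescence read at 0, 8, 16, 24, 32 and 40 h time points.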

[5] = A CellTox Green Cytotoxicity Assay to monitor cytotoxicity in HEK293 cells - 24 hour (AID 1224875); note: series mostly up to about 77 µM; nearly all actives have a fitted effect of over 45% in size
Outline: as §1

[6] = A CellTox Green Cytotoxicity Assay to monitor cytotoxicity in HepG2 cells - 16 hour (AID 1224876); note: nearly all actives have a fitted effect of over 45% in size; note: potency is the fitted concentration of half-maximal effect
Outline: (§4)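 Measurements at 0, 8, 16, 24, 32 and 40 h of treatment captured CellTox Green fluorescence in HepG2 cells that had been co-plated with reagent and preincubated 5 h at 37 C/5% CO2.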

[7] = qHTS RealTime-Glo MT Cell Viability Assay in HepG2 cells - 32 hour (AID 1224877); note: nearly all actives have a fitted effect of over 55% in size
Outline: (§5)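 HepG2 cells were seeded at 600 cells/well together with NanoLuc luciferase and a cell-permeant prosubstrate, preincubated 5 h at 37 C/5% CO2, then pin-dosed with compounds in DMSO. Nonlytic luminescence from viable cells was read at each time point.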

[8] = A CellTox Green Cytotoxicity Assay to monitor cytotoxicity in HepG2 cells - 24 hour (AID 1224878); note: nearly all actives have a fitted effect of over 45% in size
Outline: as §4

[9] = A CellTox Green Cytotoxicity Assay to monitor cytotoxicity in HepG2 cells - 40 hour (AID 1224879); note: nearly all actives have a fitted effect of over 40% in size
Outline: as §4

[10] = qHTS RealTime-Glo MT Cell Viability Assay in HEK293 cells - 0 hour (AID 1224880)
Outline: as §3

[11] = A CellTox Green Cytotoxicity Assay to monitor cytotoxicity in HEK293 cells - 32 hour (AID 1224881); note: nearly all actives have a fitted effect of over 40% in size
Outline: as §1

[12] = A CellTox Green Cytotoxicity Assay to monitor cytotoxicity in HepG2 cells - 0 hour (AID 1224882); note: nearly all actives have a fitted effect of over 35% in size
Outline: as §4

[13] = A CellTox Green Cytotoxicity Assay to monitor cytotoxicity in HepG2 cells - 32 hour (AID 1224883); note: nearly all actives have a fitted effect of over 50% in size
Outline: as §4

[14] = A CellTox Green Cytotoxicity Assay to monitor cytotoxicity in HEK293 cells - 8 hour (AID 1224884); note: nearly all actives have a fitted effect of over 35% in size
Outline: as §1

[15] = qHTS RealTime-Glo MT Cell Viability Assay in HepG2 cells - 16 hour (AID 1224885); note: nearly all actives have a fitted effect of over 50% in size
Outline: as §5

[16] = qHTS RealTime-Glo MT Cell Viability Assay in HEK293 cells - 24 hour (AID 1224886); note: nearly all actives have a fitted effect of over 50% in size; note: potency is the fitted concentration of half-maximal effect
Outline: as §2

[17] = A CellTox Green Cytotoxicity Assay to monitor cytotoxicity in HEK293 cells - 16 hour (AID 1224888); note: nearly all actives have a fitted effect of over 35% in size
Outline: as §1

[18] = qHTS RealTime-Glo MT Cell Viability Assay in HepG2 cells - 0 hour (AID 1224889); note: nearly all actives have a fitted effect of over 50% in size
Outline: as §5

[19] = A CellTox Green Cytotoxicity Assay to monitor cytotoxicity in HepG2 cells - 8 hour (AID 1224890); note: nearly all actives have a fitted effect of over 45% in size
Outline: as §4
% is set by controls: 0 for no effect and ±100 for the full control effect.

C1CCCNCC1
inactive: Potency [1] | Potency [2] | Potency [3] | max response [4] 6.44% and 0.666% | Potency [5] | Potency [6] | Potency [7] | Potency [8] | Potency [9] | Potency [10] | Potency [11] | Potency [12] | Potency [13] | Potency [14] | Potency [15] | Potency [16] | Potency [17] | Potency [18] | Potency [19]

CS(=O)(=O)c1ccc(Cl)cc1
inactive: Potency [1] | Potency [2] | Potency [3] | max response [4] -0.177% and 6.75% | Potency [5] | Potency [7] | Potency [8] | Potency [9] | Potency [10] | Potency [11] | Potency [12] | Potency [13] | Potency [14] | Potency [15] | Potency [16] | Potency [17] | Potency [18] | Potency [19]
inactive and 38.9 µM (active): Potency [6]

COc1ccc2cc3[n+](cc2c1OC)CCc1cc2c(cc1-3)OCO2
inactive: Potency [3] | Potency [5] | Potency [6] | Potency [7] | Potency [8] | Potency [9] | Potency [10] | Potency [12] | Potency [13] | Potency [14] | Potency [15] | Potency [17] | Potency [18] | Potency [19]
active: Potency [1] 22 µM and 19 µM | Potency [2] 4.4 µM | Potency [4] 4.4 µM and 9.52 µM | Potency [16] 4.4 µM and 10.7 µM

CC1(C)[C@@H](O[C@H]2O[C@H](C(=O)O)[C@@H](O)[C@H](O)[C@H]2O[C@@H]2O[C@H](C(=O)O)[C@@H](O)[C@H](O)[C@H]2O)CC[C@]2(C)[C@H]3C(=O)C=C4[C@@H]5C[C@@](C)(C(=O)O)CC[C@]5(C)CC[C@@]4(C)[C@]3(C)CC[C@@H]12
inactive: Potency [1] | Potency [2] | Potency [3] | max response [4] -4.4% and 0.425% | Potency [5] | Potency [6] | Potency [7] | Potency [8] | Potency [9] | Potency [11] | Potency [12] | Potency [13] | Potency [14] | Potency [15] | Potency [16] | Potency [17] | Potency [19]

CC(=O)OCc1ccc2c(c1)OCO2
inactive: Potency [1] | Potency [2] | Potency [3] | max response [4] 2.92% and 8.23% | Potency [5] | Potency [6] | Potency [7] | Potency [8] | Potency [9] | Potency [10] | Potency [11] | Potency [12] | Potency [13] | Potency [14] | Potency [15] | Potency [16] | Potency [17] | Potency [18] | Potency [19]

O=C(Cl)c1ccc(C(=O)Cl)cc1
inactive: Potency [1] | Potency [2] | Potency [3] | max response [4] -18.9% and 3.42% | Potency [5] | Potency [6] | Potency [7] | Potency [8] | Potency [9] | Potency [10] | Potency [11] | Potency [12] | Potency [13] | Potency [14] | Potency [15] | Potency [16] | Potency [17] | Potency [18] | Potency [19]
